# Compound activity (PubChem BioAssay)
# IL-1B inflam inh = blocks inflammasome-driven IL-1 beta release | AID 743279 | 360,000 compounds, 4.7% hits | activity change, % at 57.5 µM | THP-1 LPS/ATP IL-1B secretion, AlphaLISA, 16 h; stronger effect = lower value; in the data active = activity change below about -50%; inconclusive = mostly about -30% to -49%
#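 Secreted IL-1B measured by AlphaLISA bead assay after 16 h compound exposure of THP-1 cells; compounds (final up to 57.5 uM) added 1 h before LPS (250 ng/mL) and ATP (1.25 mM) stimulation; lower signal means less secretion.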
# HepG2 tox = HepG2 cytotoxicity, counter-screen for TGF-b inhibitors | Potency, µM (highest dose often 46.1 µM), actives largely listed as cytotoxic | 410,000 compounds, 0.76% hits | HepG2 CAGA-GFP viability, ATP luminescence, 18 h
#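 CellTiter-Glo luminescence gave cytotoxicity after 18 hours at 37 degrees C. The cells were HepG2 CAGA-GFP in 1% FBS DMEM, stimulated with 500 pg/mL TGF-beta after compound addition. %Activity was normalised to no-cell wells (complete cell-killing) and DMSO (no toxicity), and curves were fitted and classified.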
# TDP1 block = TDP1 (human) enzyme inhibition | 350,000 compounds, 0.28% hits | Potency, µM (series often up to 130 µM), most hits filed as inhibitors | recombinant TDP1, AlphaScreen DNA substrate cleavage | AID 485290 | Q9NUW8; note: nearly all actives have a fitted effect of over 40% in size
# Target sequence (Q9NUW8 whole entry, looked up): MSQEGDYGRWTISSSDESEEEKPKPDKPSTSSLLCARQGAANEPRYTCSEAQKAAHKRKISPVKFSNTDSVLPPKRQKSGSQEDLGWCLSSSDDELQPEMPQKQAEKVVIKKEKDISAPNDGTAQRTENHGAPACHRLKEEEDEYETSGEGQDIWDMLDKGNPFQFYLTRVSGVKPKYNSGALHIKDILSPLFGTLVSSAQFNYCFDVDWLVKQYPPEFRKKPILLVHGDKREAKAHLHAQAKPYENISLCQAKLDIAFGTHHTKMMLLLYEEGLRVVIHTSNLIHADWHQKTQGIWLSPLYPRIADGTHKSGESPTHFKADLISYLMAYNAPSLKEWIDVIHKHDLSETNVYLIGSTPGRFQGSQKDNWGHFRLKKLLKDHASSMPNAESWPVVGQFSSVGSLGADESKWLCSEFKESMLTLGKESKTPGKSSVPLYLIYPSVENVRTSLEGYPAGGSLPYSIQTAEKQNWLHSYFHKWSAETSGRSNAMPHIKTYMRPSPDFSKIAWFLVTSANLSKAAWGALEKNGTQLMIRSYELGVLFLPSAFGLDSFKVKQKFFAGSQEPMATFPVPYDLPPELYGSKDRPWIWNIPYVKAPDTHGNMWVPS
#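 Recombinant human Tdp1 (E. coli-expressed, 1 nM final) preincubated with compounds 15 min at room temperature, then 5'-biotin/3'-phosphotyrosine-FITC DNA substrate (15 nM final) added for 5 min. AlphaScreen beads (10 ug/ml final) added 10 min; cleavage lowers signal.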
# TGFb SMAD3 inh = TGF-b pathway inhibition | HepG2 CAGA-GFP TGF-b/SMAD3 reporter, GFP fluorescence, 18 h; TGF-beta stimulated, 500 pg/mL final | Potency, µM (highest dose often 46.1 µM), most hits filed as inhibitors | 410,000 compounds, 1.2% hits; note: nearly all actives have a fitted effect of over 65% in size
#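 Read-out: total well GFP (ex488/em500-530) summed from mean per-cell fluorescence. Cells: HEPG2 CAGA-GFP, 1% FBS DMEM, 18 h at 37 degrees C with 500 pg/mL final TGF-beta. Unstimulated wells served as the full-inhibition control; stimulated DMSO wells = 0%.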
# DT40 TDP1 CPT = DT40-hTDP1 cell growth loss with CPT; chicken DT40 Tdp1-/-;hTDP1 cells + 20 nM CPT, ATP luminescence, 48 h; Potency, µM (doses to about 46.2 µM), actives largely listed as inhibitors; 420,000 compounds, 12% hits; AID 686979; note: nearly all actives have a fitted effect of over 55% in size
#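 Cell growth measured by CellTiter-Glo luminescence after a minimum 48 h, 37 C compound exposure with 20 nM CPT in Tdp1-knockout DT40 cells stably expressing hTDP1, seeded 400/well; qHTS titration format.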
# TDP1 cell noCPT = qHTS for Inhibitors of human tyrosyl-DNA phosphodiesterase 1 (TDP1): qHTS in cells in absence of CPT; AID 686978, 2013; 420,000 compounds, 15% hits; DT40 Tdp1-/- hTDP1 cells, no CPT, ATP luminescence, 48 h; Potency, µM (titrated, usually from 46.2 µM), most hits filed as inhibitors; note: nearly all actives have a fitted effect of over 55% in size
#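 Luminescent ATP content (CellTiter-Glo) served as the growth readout. Knockout chicken DT40 cells expressing human TDP1 were exposed to compounds without camptothecin for a minimum 48 hr at 37 °C.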
# A number is an active result; i = inactive; ? = inconclusive; nt = not tested or not shown; ! = not confirmed by another sample; [ ] = another dose, or the depositor's remark. Most compounds without a hit are left out; they make up all but 19% or so of the library. Unless noted, calls come from the whole dose curve; as a rule, active = well fitted curve in the direction sought with a large enough effect; inconclusive = small, poorly fitted or top-dose-only effect, or another doubt; inactive = no such curve, though single readings can be large; an effect the other way counts as inactive or inconclusive.
SMILES,IL-1B inflam inh,HepG2 tox,TDP1 block,TGFb SMAD3 inh,DT40 TDP1 CPT,TDP1 cell noCPT
Cc1cc2nn(-c3cccc4ccccc34)nc2cc1N,i,i,i,i,21µM,18µM
CC(=O)Oc1cccc2c1C(=O)c1c(OC(C)=O)cc(C(=O)O)cc1C2=O,i,i,i,i,?,?
COc1ccc2c(c1)OC/C(=C\c1ccc(OC)c(O)c1)C2=O,nt,nt,i,nt,1.5µM,1µM
O=C(CNCCc1ccc(Cl)cc1)Nc1ccc(C(=O)N2CCCCC2)cc1,i,i,i,i,?,?
CCOC(=O)C1=C(C)NC(=O)NC1c1ccc(N(C)C)cc1 (stereo not drawn),i,i,i,i,i,i
COc1cccc(CN(C)C(=O)c2cc(COc3ccc4ncccc4c3)on2)c1,i,i,i,i,3.3µM,2.9µM
Cc1ccc(-c2cc(C(=O)N3CCOCC3)c3ccccc3n2)o1,i,i,i,i,?,18µM
CCOC(=O)CN(C(=O)COc1nc(-c2ccccc2)cc(C)c1C#N)c1ccccc1,i,i,i,i,i,?
CCOC(=O)c1cnn(-c2cccc(Cl)c2)c1C1CCN(C(=O)OC(C)(C)C)CC1,nt,i,i,i,23µM,?
Cc1nn(Cc2ccc(Cl)c(Cl)c2)c(C)c1NC(=O)c1cc(CC(C)C)on1,i,i,i,?,18µM,23µM
Cc1onc(C(=O)NN)c1-c1csc(COc2ccc(Cl)cc2)n1,i,i,i,i,21µM,15µM
CC(=O)N1c2ccc(S(=O)(=O)NCCC(=O)Nc3ccc(F)cc3C)cc2CC1C (stereo not drawn),i,i,i,i,i,i
COc1cc(NC(=O)C2CCC(CNc3c(N4CCC(C)CC4)c(=O)c3=O)CC2)cc(OC)c1 (stereo not drawn),-62.3!,i,i,i,?,i
O=C(CCCc1nc(-c2ccc(Cl)cc2)no1)NC1CCCC1,i,i,i,?,8.2µM,8.2µM
CC(=O)c1c(C(C)=O)c(C)n(-c2ccc(C(=O)O)cc2)c1C,i,i,i,i,i,i
CN(C)CCNCc1ccccc1OC1CCCC1,i,i,i,i,i,i
COc1cccc(CC(=O)NCC2Cc3cc(Cl)cc(-c4ncccn4)c3O2)c1 (stereo not drawn),nt,nt,nt,nt,?,i
COc1ccc(NC(=O)CSc2nc(N)c3cc4c(nc3n2)CCCC4)cc1,i,i,i,i,?,15µM
CCCNC(=O)CSc1nc2nc(C)c(Cc3ccccc3Cl)c(C)n2n1,nt,i,i,i,?,?
Cn1c(=O)n(C)c2cc(NS(=O)(=O)c3ccc(F)cc3)c(NCc3ccccc3)cc21,nt,i,i,i,9.2µM,15µM
CCOC(=O)c1ccc(NC(=O)CN2C(=O)c3cccnc3Sc3ccccc32)cc1,nt,i,i,i,?,?
CCOC(=O)c1ccc(NC(=O)C2CCCN(S(=O)(=O)c3ccc(F)cc3)C2)cc1 (stereo not drawn),-64,i,i,i,?,23µM
Cc1ccc(S(=O)(=O)N(C)CC(=O)N2CCN(Cc3ccc4c(c3)OCO4)CC2)cc1,?,i,i,i,?,?
CC(=O)NC(c1ccc(F)c(F)c1)c1nc(-c2ccncc2)cs1 (stereo not drawn),i,i,nt,?,18.4µM,14.6µM
CC1=C(C(=O)OCc2ccccc2)C(/C=C/c2ccccc2)NC(=S)N1 (stereo not drawn),?,i,i,?,16µM,29µM
SMILES,IL-1B inflam inh,HepG2 tox,TDP1 block,TGFb SMAD3 inh,DT40 TDP1 CPT,TDP1 cell noCPT
N=c1c2c(n(Cc3cccc(Cl)c3)c3c1CCC3)CCCC2,-79,i,i,?,2.6µM,1.8µM
CCOC(=O)CSc1nnc([C@H](Cc2ccccc2)NC(=O)OC(C)(C)C)o1,i,i,i,i,i,i
Cc1nnc(-c2ccco2)c2cn(-c3cccc(Br)c3)nc12,nt,i,i,i,?,23µM
Cc1ccc2c(c1)[C@H]1[C@H](CO2)[C@H](c2ccccc2)[C@]2(C)C(=O)Nc3cc(Cl)ccc3C(=O)N12,i,i,i,i,?,21µM
C=C1C[C@@H]2C[C@@H]2CN(S(=O)(=O)c2ccc(C)cc2)[C@@H]1COCc1ccccc1,i,nt,nt,nt,8.2µM,8.2µM
COc1ccc2oc(C(=O)OCC(=O)N3CCN(c4ccccc4)CC3)c(C)c2c1,i,i,i,i,i,?
CCOC(=O)N1CCN(C(=O)CCCCn2c(=S)[nH]c3ccsc3c2=O)CC1,i,i,i,i,i,?
CC(C)C[C@H]1CN(CCCC[C@@H]2CNC(=O)C(=O)N2CC2CCCCC2)C(=O)C(=O)N1CCC1CCCCC1,i,nt,nt,nt,i,i
COc1ccc(CCNC(=O)c2cc(S(=O)(=O)N3CCCC(C)C3)cn2C)cc1OC (stereo not drawn),nt,i,i,?,?,?
COc1ccc(OC)c(NC(=O)C2COc3ccccc3O2)c1 (stereo not drawn),i,i,i,i,i,i
